Only a selection was taken, and hits are over-represented in it overall.
Pf Dd2 inh: qHTS Primary assay for Inhibitors of Plasmodium falciparum Dd2 growth in vitro; Potency, µM (doses to about 28.9 µM), without a hit: at the highest dose activity, negative = inhibition, most hits filed as inhibitors; P. falciparum Dd2 growth, SYBR Green, 72 h; 4.3% of 120,000 active; active = well fitted inhibition curve with a large enough effect;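 note: plate controls were DMSO vehicle for no effect and reference drug for full effect; nearly all actives have a fitted effect of over 65% in size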
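Infected erythrocytes (Dd2, 0.3% parasitemia, 2.5% hematocrit final) are added to compound in RPMI-1640/Albumax II medium, grown 72 h at 37C in low oxygen, then lysed with saponin/Triton-X containing SYBR Green and read by fluorescence.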
* marks the source's active call; other numbers are inactive results; i = inactive; [ ] = dose if it differs, or a comment. Potency is the fitted concentration of half-maximal effect.

SMILES	Pf Dd2 inh
CNC(=O)c1cc[nH]c1C1CCCN(C(=O)c2cc(C)n(CCOC)c2C)C1 (stereo not drawn)	56%
Cc1cc(C(=O)N(CCC(=O)NCCC(C)C)CCC(C)C)c(C)o1	11µM*
COCCNC(=O)c1ccc(OC2CCN(S(C)(=O)=O)CC2)c(Cl)c1	-2%
CCCn1c(C)cnc1C1CCN(S(=O)(=O)c2cc(OC)ccc2OC)C1 (stereo not drawn)	3.5µM*
COCCn1cc(CN2CCN(Cc3ccccc3F)CC2)ccc1=O	22%
CC(C)(C)c1ccnc(N[C@H]2CO[C@H]3[C@@H]2OC[C@@H]3NC(=O)c2ccco2)n1	i
COCCN1C(=O)c2ccccc2C(C(=O)NC2CCCCCC2)C12CCCC2 (stereo not drawn)	-13%
CC(=O)N1Cc2ccccc2CC2(CCN(C)CC2)C1	-21%[44.1 µM]
CC1CCN(c2ncc(C(=O)O)c(-c3ccncc3)n2)CC1	0%
CCCS(=O)(=O)N1C[C@@H]2C[C@H](C1)c1c(-c3ccccc3)ccc(=O)n1C2	-15%[44.1 µM]
CC(=O)C1=C(c2cccc([N+](=O)[O-])c2)N(C(C)=O)n2c(nnc2-c2ccc(C)cc2)S1	15%
O=C(Nc1ccc(Oc2ccccc2F)cc1)C1CCCCN1C(=O)c1cccnc1 (stereo not drawn)	-20%
Cc1ccc(CN2CCN(c3ncnc4onc(C)c34)CC2CCO)cc1 (stereo not drawn)	-20%
Cn1c(CN2CCCCC2)nnc1C1CCCN(C(=O)c2cccnc2)C1 (stereo not drawn)	11%
O=C(CSc1nnc(-c2ccccc2)c(-c2ccccc2)n1)NC1CCCC1	20%
COC(=O)c1ccc(NC(=O)CSc2cn(CC(=O)N3CCCCCC3)c3ccccc23)cc1	-16%
CCC1CCCCN1CC(=O)Nc1cc(C)c2c(=O)oc3ccccc3c2n1 (stereo not drawn)	4%
COCCCNC(=O)C1COC2(CCCCC2)N1C(=O)c1c(OC)cccc1OC (stereo not drawn)	6.3µM*
O=C1Nc2ccccc2CN(CC2CCCCC2)C12CCNCC2	11µM*
Cc1nc(N)nc(N2CC[C@@H]3CC[C@H](C2)N3C)c1CCC(=O)O	-10%
Cc1ccc(-c2cc(NC(=O)COc3ccc(Cl)c(C)c3)on2)cc1	36%
CCCCN(C)CCNC(=O)c1cc(-c2cccnc2)nc2ccc(S(=O)(=O)N3CCC(C)CC3)cc12	5µM*
COc1ccc(CN2C(=O)[C@@H]3C[C@@H](O)CN3C3(CN(Cc4cccc(OC)c4)C3)C2=O)cc1	i
N#CC1=C(N)N(c2ccc(Cl)cc2)C2=C(C(=O)CCC2)C1c1cc(CN2CCOCC2)cs1 (stereo not drawn)	13µM*
COc1ccc(C(=O)N2CCC(=O)N(Cc3ccc(F)cc3)C(C(C)C)C2)o1 (stereo not drawn)	-28%
SMILES	Pf Dd2 inh
O=c1oc2c(CN3CCCC3)c(O)ccc2cc1-c1ccccc1	11µM*
CCc1ccccc1N(CC)C(=O)C1CCN(c2ncnc3c2nc2n3CCCCC2)CC1	11µM*
Cc1cccn2c(=O)c3cc(C#N)c(=O)n(-c4nnc(SCc5ccc(Cl)cc5)s4)c3nc12	8.9µM*
CC(C)CN(CC(C)C)c1nnc(NC(=O)Nc2cccc(C(F)(F)F)c2)s1	11µM*
Cc1nn(C)c(C)c1CCNC(=O)C1CCN(C(=O)N2CC3CC(C2)[C@H]2CCCC(=O)N2C3)CC1 (stereo partly drawn)	i
O=C(c1ccc(F)cc1)N1CCC(Oc2cccnc2)C1 (stereo not drawn)	12%
COc1cccc2cc(-c3nc(Nc4cccc(C)c4C)sc3C)c(=O)oc12	5%
COc1cccc(NC(=O)C2CCN(S(=O)(=O)c3ccc4[nH]c5c(c4c3)CCCCC5)CC2)c1	i
COC(=O)c1ccc(OCC2c3cc(OC)c(OC)cc3CCN2C(=O)COc2ccc(Cl)cc2)cc1 (stereo not drawn)	10µM*
CCN(CC)C(=O)CN1C(=O)NC(c2ccccc2)C2=C1COC2=O (stereo not drawn)	-12%
COc1ccc(-c2c(C)nn3c(C(F)(F)F)cc(-c4ccccc4)nc23)cc1OC	-8%
NC(=O)[C@@H](Cc1c[nH]c2ccccc12)NC(=O)[C@@]1(O)C[C@@H](O)[C@H](O)[C@@H](NC(=O)c2ccc(F)c(Cl)c2)C1	7%
CCOc1ccc2nc(N3CCC(C(=O)Nc4ccc(Br)cc4F)CC3)sc2c1	-27%
O=C(COc1ccccc1)Nc1cccn2nc(C3CCC3)nc12	i
CC(=O)Nc1ccc(C(=O)N2CCC3(CC2)CN(C(C)=O)Cc2ccccc2O3)cc1	7%
CC(C)(C)c1cn(C[C@H]2CC3CCN2C[C@@H]3C(=O)NCc2ccccc2)nn1 (stereo partly drawn)	i
CC(C)N1CCC[C@H]1c1nc(-c2ccc(N3CCN(C)CC3)nc2)no1	10µM*
C[S+](=O)([O-])Nc1ccc(C(O)[C@H]2COCC(=O)N2Cc2ccc(F)cc2)cc1 (stereo partly drawn)	0%[44.1 µM]
CN1c2cccnc2CN(C2COC2)CC[C@H]1CO	10%[44.1 µM]
Clc1ccc(-n2ncc3c(NC4CCCC4)ncnc32)cc1	i
Cc1cccc(NC(=O)Cn2nnc(C(=O)NCc3ccco3)c2N)c1	25%
COc1cccc(NC(=O)O[C@@H]2CO[C@H]3[C@@H]2OC[C@@H]3Nc2nccc(-c3ccc4c(c3)OCO4)n2)c1	-8%
COc1ccc2nc3n(c2c1)[C@@H](CNC(=O)C1CCOCC1)COC3	10%[44.1 µM]
COc1cccc([S+](=O)([O-])N2CCCC3(C2)NC(=O)c2ccccc2O3)c1 (stereo not drawn)	i
Cc1ccc(Nc2nc3ccc(C(=O)c4ccccc4)cc3n3c(C)nnc23)c(C)c1	i
SMILES	Pf Dd2 inh
COc1ccc(N2CCN(C(=O)CCn3nc(C)c(S(=O)(=O)N4CCCC4)c3C)CC2)cc1	15%
O=C(CN1CCOCC1)N[C@@H]1CN(Cc2ccccc2)C[C@H]1CO	24%
COc1ccc(-c2cc(N3CCN(C(=O)c4ccc(F)c(F)c4)CC3)n[nH]2)cc1	i
CN1Cc2cccn2CC1CNC(=O)c1cccn1C (stereo not drawn)	-51%
COc1ccc(OC)c(NC(=O)c2c(NCc3ccc(C)o3)sc3c2CCC(C)C3)c1 (stereo not drawn)	11µM*
Cc1ccc(NC(=O)c2nc(S(C)(=O)=O)ncc2N(Cc2ccc(C(C)(C)C)cc2)Cc2ccco2)cc1C	7.1µM*
COC(=O)COc1ccc(C(=O)N[C@@H]2CN(C(=O)Nc3ccc(F)cc3)CCC[C@H]2O)cc1	-13%
CCOc1ccc(NC(=O)Cn2nc3c(cc2=O)CCCCC3)cc1	4%
CCc1ccc(NC(=O)CSc2ccnc(=O)[nH]2)cc1	i
COCCN1C(=O)c2ccccc2C(C(=O)Nc2ccc(NC(C)=O)cc2)C12CCCCC2 (stereo not drawn)	-19%
COCC1CN(C)CC12CCN(Cc1scnc1C)CC2 (stereo not drawn)	12%
NC(=O)C1(N2CCCCC2)CCN(C(=O)c2cc3n(n2)CC(c2ccc(Cl)cc2)OC3)CC1 (stereo not drawn)	-7%
O=c1[nH]c(C2CCCN(CC3CC3)C2)nn1-c1ccccc1 (stereo not drawn)	i
NC(=O)c1nc(Nc2ccccc2)sc1NC(=O)c1c(F)cccc1F	53%
COC(=O)c1c(NC(C)=O)c2cc(NC(C)CCO)cnc2n1CC1CCCO1 (stereo not drawn)	-7%
COc1ccccc1N1CCN(c2ncccc2-c2nc(-c3ccc(Cl)cc3)no2)CC1	36%
COc1ccc(NC(=O)[C@@H]2C[C@@H](c3ccc(F)cc3)N([S+](=O)([O-])c3ccccc3)C2)cn1	-24%
CCOC(=O)c1cc(S(=O)(=O)N(C)c2ccccc2)[nH]n1	-19%

Screens: PubChem, National Center for Advancing Translational Sciences (NCATS)
